Measurements published in PubChem BioAssay (NCATS).
Records with an inconclusive call do not appear. A number with no mark means an inactive call. The source made the active and inactive calls. Calls come from the whole dose curve; as a rule, active = well fitted activation curve with a large enough effect; inconclusive = small, poorly fitted or top-dose-only effect; inactive = no such curve, though single readings can be large or run the other way.

These compounds were tested against Cellular tumor antigen p53 (Homo sapiens) (UniProt P04637) (assay: Primary qHTS for small molecule compounds that upregulate eGFP-tagged delta133p53alpha (in N-terminal) cells. (AID 2060322; note: nearly all actives have a fitted effect of over 75% in size;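 for activation: series mostly up to about 56 µM; 0% = DMSO vehicle and 100% = reference activator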)). Details: NCI-H358 eGFP-delta133p53alpha fluorescence, 24 h; activation: stronger effect = higher value.
How it was run: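 NCI-H358 cells pre-induced 24 h with 10 ng/ml doxycycline to express N-terminal eGFP-delta133p53alpha, then dosed 24 h at 37C without doxycycline; fixed, Hoechst-stained, GFP intensity by laser scanning cytometry, normalized to DMSO (0%) and 57.5 uM 5-azacytidine (100%).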
Potency is the fitted concentration of half-maximal effect.

Sequence of Cellular tumor antigen p53 (Homo sapiens) (P04637 whole entry, looked up): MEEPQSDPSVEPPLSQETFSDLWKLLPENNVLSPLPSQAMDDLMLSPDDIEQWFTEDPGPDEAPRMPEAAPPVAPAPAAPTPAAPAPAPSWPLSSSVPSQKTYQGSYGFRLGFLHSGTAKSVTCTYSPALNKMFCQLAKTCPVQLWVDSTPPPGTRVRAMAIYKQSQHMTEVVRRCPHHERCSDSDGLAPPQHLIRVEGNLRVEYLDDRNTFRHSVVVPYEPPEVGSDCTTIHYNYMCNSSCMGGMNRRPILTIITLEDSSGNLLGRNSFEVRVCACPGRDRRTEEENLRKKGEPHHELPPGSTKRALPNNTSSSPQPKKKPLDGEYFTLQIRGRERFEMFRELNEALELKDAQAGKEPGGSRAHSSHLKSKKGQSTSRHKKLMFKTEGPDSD

SMILES | activation [%] | Potency
CC1(C)S[C@@H]2[C@H](NC(=O)C(c3ccccc3)S(=O)(=O)O)C(=O)N2[C@H]1C(=O)O (stereo not given in full) | -13 | 
CC[C@H]1OC(=O)[C@H](C)C(=O)[C@H](C)[C@@H](O[C@H]2O[C@H](C)C[C@H](N(C)C)[C@@H]2O)[C@](C)(OC)C[C@@H](C)C(=O)[C@H](C)[C@H]2N(CCCCn3cnc(-c4cccnc4)c3)C(=O)O[C@]12C | 1.46 | 
CCn1cc(C(=O)O)c(=O)c2cnc(N3CCCC3)nc21 | 3.95 | 
COc1cc(C=C2CCC/C(=C\c3ccc(O)c(OC)c3)C2=O)ccc1O |  | 19.5 µM (active)
CN1CCC[C@@H]1CCO[C@](C)(c1ccccc1)c1ccc(Cl)cc1 | 26.6 | 
Cc1ccccc1N1CCN(CCc2nnc3n2CCCC3)CC1 | -10.7 | 
CN(C)CC[C@H](c1ccc(Cl)cc1)c1ccccn1 | 26.7 | 
CCCCCCCCNC(C)C(O)c1ccc(SC(C)C)cc1 (stereo not given) |  | 21.9 µM (active)
CC(C(=O)O)c1ccc(C(=O)c2cccs2)cc1 (stereo not given) | 9.21 | 
CC1=C(C/C=C(\C)CCC[C@H](C)CCC[C@H](C)CCCC(C)C)C(=O)c2ccccc2C1=O | 18.6 | 
